Bioassay records as filed in PubChem BioAssay.
Rows were chosen to be rich in hits. Some 4.3% of all compounds tested hit in one or more screens of this group.
Anthrax LF inh2: Bacillus anthracis LF protease inhibitors, primary screen, biochemical, multiplex microsphere, MLPCN library. hit rate 0.12% among 360,000. AID 588501, 2011. multiplex microsphere protease cleavage assay. inhibition, % at 10 µM. Lethal factor (Bacillus anthracis), P15917
MazF activator: activators of E. coli MazEF toxin-antitoxin RNase, primary screen, biochemical, fluorescence, uHTS | activation, % at 20 µM | FAM/BHQ RNA-DNA oligo cleavage fluorescence, 5 h | hit rate 0.32% among 350,000; in the data active = activation above about 50%
Target sequence (P0AE70 whole entry, looked up): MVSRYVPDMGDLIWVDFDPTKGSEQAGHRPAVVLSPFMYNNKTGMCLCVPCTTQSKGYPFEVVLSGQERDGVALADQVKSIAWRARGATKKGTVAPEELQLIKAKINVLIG
BoNT-F LC inh: BoNT/F light chain protease inhibitors, primary screen, biochemical, flow cytometry, MLPCN library | Multiplex microsphere protease cleavage assay | inhibition, % at 10 µM | hit rate 0.22% among 360,000 | AID 588497, 2011; in the data active = inhibition above about 35%, passing the limit was not always enough; inconclusive = no clear call, values can overlap the other calls
BoNT-A LC inh2: BoNT/A light chain protease inhibitors, primary screen, biochemical, flow cytometry, MLPCN library; Botulinum neurotoxin type A light chain protease (Clostridium botulinum A str. ATCC 3502); multiplex microsphere protease substrate cleavage; inhibition, % at 10 µM; hit rate 0.17% among 360,000; AID 588499, 2011
Bead autofluor: flagged as autofluorescent in microsphere protease counterscreen | compound autofluorescence counterscreen, microsphere flow cytometry; hits give high values | hit rate 3.1% among 360,000 | fluorescence intensity (no concentration beside the values); in the data active = fluorescence intensity above about 16000; inconclusive = no clear call, values can overlap the other calls
PfHsp40 rescue: rescue of yeast from PfHsp40 toxicity, primary screen, S. cerevisiae, ATP luminescence; hit rate 0.68% among 340,000; growth rescue, % at 12.5 µM; AID 504582, 2011; S. cerevisiae expressing PfHsp40, growth rescue; in the data active = growth rescue above about 28%, passing the limit was not always enough; inconclusive = no clear call, values can overlap the other calls;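 also: yeast W303a lacking pdr1 and pdr3 grown in galactose medium; growth measured after three days at 30 °C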
Of the large screens only hits and unclear results are named; the others gave an inactive call. Rule as the data show it, unless noted: active = inhibition above about 30%; inconclusive = no clear call, values can overlap the other calls; inactive = below that.

O=C(O)CCCCn1c(SCC(=O)Nc2ccccc2C(F)(F)F)nc2ccsc2c1=O	none
O/N=C/c1cc(Br)ccc1OCc1ccccc1F	PfHsp40 rescue 721
CCn1c(=O)n(CC)c2cc(S(=O)(=O)Nc3ccccc3C)c(C)cc21	BoNT-A LC inh2 inconclusive, Bead autofluor 23798
Clc1ccc(-c2ccc(SCc3ccccn3)nn2)cc1	none
Cc1ccccc1N1C(=O)[C@@H]2Cc3ccccc3CN2C1=O	BoNT-A LC inh2 inconclusive, Bead autofluor 19296
O=C(O)c1oc2ccccc2c1-n1cccc1	Bead autofluor 16703
O=C(O)c1ccc(N/N=C/C(Br)=C/c2ccccc2)cc1	MazF activator 61, PfHsp40 rescue 183
Nn1c(SCC(=O)Nc2ccc(F)cc2)nnc1-c1cccnc1	BoNT-A LC inh2 inconclusive, Bead autofluor 19014
CCCNC(=O)c1c(C)cc(=O)oc1C	none
COc1ccc(C(=O)COC(=O)c2cnc(C)cn2)c(OC)c1	none
O=C(NCC1CCCO1)C(c1ccc(F)cc1)N(Cc1ccc2c(c1)OCO2)C(=O)c1ccc(CN2CCOCC2)o1 (stereo not drawn)	none
CC(=O)N1c2ccc(S(=O)(=O)N(C)CC(=O)NC3CCCC3)cc2CC1C (stereo not drawn)	none
Cc1onc(-c2ccccc2)c1C(=O)NC(=S)NNC(=O)c1ccncc1	none
COc1nc(Nc2ccc(O)cc2)nc(OC(C(F)(F)F)C(F)(F)F)n1	Bead autofluor 16552
Cc1ccc(-n2nc3c(=O)n(C(C)C(=O)NC4CC4)nc(C)c3c2C)cc1 (stereo not drawn)	none
Cc1ccc(S(=O)(=O)N(C)c2ccc(C(=O)N3CCN(Cc4ccc5c(c4)OCO5)CC3)cc2)cc1	none
C=CCn1c(SCC(=O)Nc2ccc(C(=O)OCC)cc2)nnc1-c1cccs1	none
CCC(C)NC(=O)CSc1nc2ccccc2c(=O)n1CCCC(=O)NCC1CCCO1 (stereo not drawn)	BoNT-A LC inh2 inconclusive, Bead autofluor 22505
CCOC(=O)C1=C2NC(=O)c3ccccc3N2C(=O)C1	MazF activator 132
C/C(=N\NC(=O)COc1ccccc1-c1ccccc1)c1ccccn1	PfHsp40 rescue 617.9
Cc1cccn2c(=O)c3cc(C(=O)NCc4ccco4)c(=N)n(C(C)C)c3nc12	Bead autofluor 16268
O=C(Nc1ccccc1)N1CCCC1	Bead autofluor 23605
CCN(Cc1ccc(NC(C)=O)cc1)CC1CCCN(CCc2cccc(OC)c2)C1 (stereo not drawn)	none (no result: Anthrax LF inh2, BoNT-F LC inh, BoNT-A LC inh2, Bead autofluor)
CC(C)[C@H](NC(=O)OCc1ccccc1)C(=O)OCC(=O)N1CCCCC1	none
CCOC(=O)CC(=O)CSc1nc(N)c(C#N)c(-c2ccc(Cl)cc2)c1C#N	Bead autofluor 16851
CCOC(=O)C1=C(C)OC(N)=C(C#N)C1c1ccsc1 (stereo not drawn)	Bead autofluor 17866, PfHsp40 rescue inconclusive
Cc1ccc(CNC(=O)c2ccc(CNS(=O)(=O)c3ccc4c(c3)C(C)(C)C(=O)N4C)cc2)o1	MazF activator 102
C[C@@H]1COC(=O)[C@H](Cc2ccc(F)cc2)C/C=C\C[C@@H](CC(=O)NCCO)C(=O)N1	none
Cc1occc1-c1nnc(SCC(=O)N2CCCCC2C)o1 (stereo not drawn)	none
Cc1ccc(NC(=O)C2CCCN2C(=O)Oc2ccccc2)cc1C (stereo not drawn)	Bead autofluor 17854
Cc1ccc(C)c(S(=O)(=O)C(C#N)c2nc3ccccc3nc2N2CCCC2)c1 (stereo not drawn)	Bead autofluor 20606
CCN1C(=O)/C(=C/C=C2/Sc3ccc4ccccc4c3N2CCO)SC1=S	Anthrax LF inh2 52, BoNT-F LC inh 36, BoNT-A LC inh2 63
CCOC(=O)C1C(=O)CC(C)(O)C(C(=O)OCC)C1c1cc(Br)ccc1OC (stereo not drawn)	Bead autofluor inconclusive
Cn1c(=O)c2cc(NC(=O)Nc3cccnc3)ccc2n1-c1ccc(C(C)(C)C)cc1	none (no result: MazF activator, PfHsp40 rescue)
COc1ccc(S(=O)(=O)N(C)C[C@H]2OCc3cnnn3CCCC(=O)N([C@H](C)CO)C[C@@H]2C)cc1	none (no result: PfHsp40 rescue)
CC(C)OC(=O)c1cc2ccccc2[nH]1	Bead autofluor 21156
CC(C)(C)NC(=O)CN1CCCN(C(=O)c2cccc(S(=O)(=O)N3CCc4ccccc43)c2)CC1	none
COc1ccc(S(=O)(=O)N2CCCCCC2)cc1NC(=O)CN(C)Cc1ccc2c(c1)OCO2	none
CCOC(=O)c1cnn(CCOC(=O)c2ccccc2)c1NC(=O)c1ccccc1	none
COC(=O)/C(=C1/Oc2ccc(C(C)(C)C)cc2S1)C(F)(F)F	none
CCOc1ccc(-c2nnn(CC(=O)NCc3ccco3)n2)cc1	BoNT-A LC inh2 inconclusive, Bead autofluor 19976
CCCCNS(=O)(=O)c1ccc(OC)c2ncccc12	BoNT-A LC inh2 inconclusive, Bead autofluor 19492
O=[N+]([O-])c1cc(Cl)c2cccnc2c1O	PfHsp40 rescue 142
Cc1ccc(NC(=O)CSc2nnc(-c3cccnc3)n2-c2ccc(C)cc2)cc1	none
O=C(Nc1ccc(F)cc1)N1CCOCC1	BoNT-A LC inh2 inconclusive, Bead autofluor 19165
Cc1ccc(-c2nn(-c3cc(Cl)ccc3[N+](=O)[O-])c(=O)c3ccccc23)cc1	Bead autofluor 24146
Cc1cc(C)c(NC2=NS(=O)(=O)c3ccccc32)c(C)c1	BoNT-A LC inh2 inconclusive, Bead autofluor 22474
O=C1CC(N2CCN(c3ccc(Cl)c(Cl)c3)CC2)C(=O)N1 (stereo not drawn)	Bead autofluor 21082
Cc1cc(C(=O)Nc2ccccc2Cl)n(-c2ccccc2)n1	none
Oc1ccc(-c2csc(Nc3ncccn3)n2)c(O)c1	none
Cc1ccc(C(=O)COC(=O)C2C3C=CC(C3)C2C(=O)OCC(=O)c2ccc(C)c(C)c2)cc1C (stereo not drawn)	BoNT-A LC inh2 inconclusive, Bead autofluor 22921
CC(=O)c1ccc(S(=O)(=O)NC2CC(=O)N(c3ccc(C)c(C)c3)C2)cc1 (stereo not drawn)	none
CCn1c2ccc(C)cc2c2n[nH]c(=S)nc21	none (no result: Anthrax LF inh2, BoNT-F LC inh, BoNT-A LC inh2, Bead autofluor)
COC(=O)c1cc(Cl)c(NC(=O)c2cc(OC)c(OC)c(OC)c2)cc1OC	Bead autofluor 21669
CC(C)(C)c1csc(NC(=O)Cc2ccc(S(=O)(=O)N3CCOCC3)s2)n1	none
CCNC(=O)C1(C)CCCN(C(=O)c2cc(OC)ccc2Br)C1 (stereo not drawn)	none (no result: MazF activator, PfHsp40 rescue)
COc1cccc(NC(=O)CSc2nnc(-c3cc(C)[nH]n3)n2N)c1	none
Nc1c(S(=O)(=O)c2cccs2)c2nc3ccccc3nc2n1CC1CCCO1 (stereo not drawn)	Bead autofluor 22380
CNC(=S)NNC(=O)c1sccc1C	none
CS(=O)(=O)N1CCN(c2ccccc2NC(=O)c2cc(Br)ccc2Cl)CC1	none
COc1cccc(NC(=O)CSCC(=O)O)c1	Bead autofluor 17067
